# According to the supplement of paper PMC11417369:
# In all, about 25,000 sequences were measured (“ln(normalized median fluorescence intensity)”: median about 9.7, highest 2% from about 11 on). What follows is part of a selection rich in the highest values, with near analogues and random picks from the rest.
# System: PfAP2-HC AP2 domain (GST-tagged)
# Experiment: gcPBM binding intensity (ln(normalized median fluorescence intensity)); higher = stronger DNA binding
# How it was run: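 Binding intensity is defined as the maximum Masliner-normalised natural-log median intensity across replicate spots for either probe orientation. It was measured on an Agilent 4 × 180k array of primer-extended double-stranded 36-bp intergenic genomic probes and negative controls, to which GST-tagged P. falciparum DNA-binding domains made in E. coli were applied for 1 h in 1× PBS with 1% milk, 0.2 mg/ml BSA, 0.5% salmon testes DNA and 0.03% Triton X-100. Detection was by Alexa488 anti-GST antibody and scanning at 488 nm.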
row,Sequence,gcPBM binding intensity (ln)
1,TACACATACCCATACACACGCATAGAAACATACGAA [CACACA_site5212],10.2
2,TATTTTTATTTTCCTTCACACATTTTTTATATTTTT [CACACA_site5830],9.83
3,CACACGCACGAACACACACACACACGCACGCACATA [CACACA_site6305],10.7
4,AATCCTTACGAACACACACACACGAATAAATAAAAA [CACACA_site6363],10.8
5,TATATATATATACCAACACACATACATATATATATA [CACACA_site8530],9.99
6,AAAAAAAAAAAACACACACACACACTAATACATACA [CACACA_site8135],10.6
7,TATAGATGTATGTACATACACACATATATAAATAAA [CACACA_site1789],10
8,ATTAAATACATTAACACACACACAAATATATACATA [CACACA_site2881],10.7
9,AAAACAAATGCTTAAAGTACTTATTATTTTTCTTTT [XGTACX_site6324],9.57
10,GAAATAAGTTAAAATAGTACGTAGTGTTCCTTAAGT [XGTACX_site6557],9.81
11,ATCACATAAAATATGAATATATATTTTATATATATA [CACACA_negctrl_site340],9.53
12,AATATCTAAATAAAGTGTACTTACCTTATTAATTAT [XGTACX_site2276],9.64
13,TATATATACATATACACACACACACCGATATATATA [CACACA_site8706],10.5
14,TTTCCAAATTGTTGACGGACACTCACGAATAGTTAT [XGTACX_site5720],9.63
15,TTTTATTATTTTTGTTGTACAGTATACTGTATGATT [XGTACX_site5359],9.69
16,AATGAACAGACGAGCACACACACACCCATATATATA [CACACA_site1018],10.9
17,GTATTCAAAAGTGAAACATGCAATAATATATATATA [TGCATGCA_site617],9.63
18,AAAACTATAAAAATTTTACACACTGTTTTTAAATAA [CACACA_site3667],9.57
19,TAGTAAAAGATATACACACACCAAAAAATATAATTA [CACACA_site7142],10.5

row,Sequence,gcPBM binding intensity (ln)
1,TGATAATAAGCATACACACACACACCCAAAAAAAAA [CACACA_site721],11.2
2,ATATCATTAAAAGGATGTACATATGTGTATACAATA [XGTACX_site871],9.84
3,TTGTTTCTTTTTTTTTGTACATATATATTGTATATT [XGTACX_site7602],9.89
4,TTTTATAAATATTATACATGCATAATGATAAAAAAA [TGCATGCA_site927],9.55
5,ACGTTTTATTTTTATTGTACTCACATTGAAATGAAT [XGTACX_site6094],10
6,GAAAATAAAAAATATGAACACACATATATAACAAAA [CACACA_site7975],10.5
7,AATATATATATATATACACACACACCGATATATATA [CACACA_site8158],11.2
8,TAATTTTTTTTAAACACACACATTACATTCAAAAAT [CACACA_site127],10.1
9,TTTTTTTCTTTTCAAACACACAATTGGTATATATTA [CACACA_site3320],9.81
10,AAAAAAAACGAACACACACACATTCAATATAAAACA [CACACA_site6170],10.5
11,TTTTTTTTTTTTGTAGTGCAAATTAAAAATATATGT,9.39
12,TTTATTAAACTTGACACACACACACCCACATATATA [CACACA_site760],10.2
13,CTATAATAATAAAGTGAACACACACCGATAATATAT [CACACA_site9377],10.1
14,ACAAAAAAAAAAAAAAAAAAAAAAAAAAAATAATAA [CACACA_negctrl_site1640],9.18
15,TGACATAAATTTAATACACACACAAAGAAAAAAAAA [CACACA_site9354],10.2
16,CATATATAATAATATTGTACATATATAATAATAATA [XGTACX_site3338],9.69
17,AAAACATACCTATATACACACATATAAATATAAATA [CACACA_site6956],10.1
18,TTTTTGTAATGACACACACACAAACAGAAAAAATAA [CACACA_site7062],10.2
19,TATATAGGTATATATACACACAACGGTTATAAATAT [CACACA_site4759],9.94

row,Sequence,gcPBM binding intensity (ln)
1,TATACGCATATATAAACACACAAAAAAAAAAAAAAA [CACACA_site2026],9.43
2,TTTTTTTTTTTTTTTTTTTGATTCTTATAAAAATTT [GTGCAC_negctrl_site240],8.56
3,CTTATACATTATTAACGTACATGTTATATGAATAAC [XGTACX_site5752],9.6
4,ATAAATACTAGGCACACACACATATATATATATATA [CACACA_site2080],10.4
5,GTTACACCAACAAACACACACACACCGACACCCAAA [CACACA_site5361],10.6
6,ATTCTATATATATAAACACACAAATATTTTTATATA [CACACA_site1677],9.65
7,AAAAAAAACGAACACACACACATACAAAATCTATAT [CACACA_site6795],11.1
8,GAATATGTTAACATTTGTACATAAAATTTTTTACAA [XGTACX_site2444],9.49
9,TTAAAATATACATAAACACACACAAAACGTTTAAGA [CACACA_site8267],10.4
10,AAAATACACAGACACACACACATATAAATAAATATT [CACACA_site7871],10.8
11,ATCATTTGCATACGCACACACACATAAAAAGAAAAA [CACACA_site355],10.9
12,TTGTTTATTTGTAAAGCTAACAAGAAATGTGAATAT [CACACA_negctrl_site931],9.51
13,TTTTACTTAAGACACACACACACAAAAAAAAAAAAA [CACACA_site6573],10.8
14,GCTTGGATATATTAATGTACTTATATATTATGTTGT [XGTACX_site3768],9.82
15,TCATTTTATTTTTTCACACACACATATATATATATA [CACACA_site3333],10.2
16,CACAAACAAAAACACACACACACACCGACAAAAATG [CACACA_site5362],10.6
17,GACATAGTCATATACTGTACTTTATATTATTGTGTA [XGTACX_site6636],9.66
18,TTATACTGTATAGTCGCACACAAAAATATAAAATAT [CACACA_site3869],9.98
